The source made the active and inactive calls. The calls were made as follows: active = hit-call score of the fitted dose curve at least 0.9, where 1 is the maximum; inactive = score below 0.9.
Key:
Conditions in all cases: mRNA level, 48 h; actives raise or lower the signal
[1] = read-out: CYP4A11 (gene 1579); assay: LTEA_HepaRG_CYP4A11: Life Technologies and Expression Analysis (LTEA) Assay for CYP4A11 using HepaRG (AID 2283486)
How it was run: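 Differentiated HepaRG cells, 48 h after plating, exposed in duplicate for 48 h to 8 half-log concentrations up to 100 uM in 0.5% DMSO in serum-free induction medium. CYP4A11 mRNA measured by TaqMan qRT-PCR, normalized to ACTB, GAPDH and POLR2A.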

[2] = read-out: Cytochrome P450 3A4 (Homo sapiens) (UniProt P08684); assay: LTEA_HepaRG_CYP3A4: Life Technologies and Expression Analysis (LTEA) Assay for CYP3A4 using HepaRG (AID 2283487)
How it was run: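 CYP3A4 transcript measured by TaqMan qRT-PCR and normalized to three housekeeping genes after 48 h chemical exposure of human HepaRG cells. Top concentration 100 uM, half-log steps, 0.5% DMSO vehicle; gain or loss fitted against DMSO baseline.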

[3] = read-out: DNA damage-inducible transcript 3 (DDIT3), DDIT3 (gene 1649); assay: LTEA_HepaRG_DDIT3: Life Technologies and Expression Analysis (LTEA) Assay for DNA damage-inducible transcript 3 (DDIT3) using HepaRG (AID 2283488)
How it was run: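 Differentiated human HepaRG cells in serum-free induction medium were exposed in duplicate for 48 h to 8 concentrations (top 100 uM, half-log steps, 0.5% DMSO). DDIT3 mRNA measured by TaqMan qRT-PCR, normalized to ACTB/GAPDH/POLR2A; bidirectional fit versus DMSO.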

[4] = read-out: Pro-epidermal growth factor (Homo sapiens) (UniProt P01133); assay: LTEA_HepaRG_EGF: Life Technologies and Expression Analysis (LTEA) Assay for Epidermal growth factor (EGF) using HepaRG (AID 2283489)
How it was run: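 HepaRG cells (~100,000/well, 48 h pre-culture) exposed in duplicate for 48 h in serum-free induction medium to 8 half-log concentrations up to 100 uM in 0.5% DMSO. EGF mRNA by qRT-PCR, normalized to ACTB/GAPDH/POLR2A; bidirectional fit versus DMSO.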

[5] = read-out: Early growth response protein 1 (EGR1) transcription factor, EGR1 (gene 1958); assay: LTEA_HepaRG_EGR1: Life Technologies and Expression Analysis (LTEA) Assay for Early growth response protein 1 (EGR1) transcription factor using HepaRG (AID 2283490)
How it was run: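 Differentiated HepaRG cells in serum-free induction medium exposed 48 hours, duplicate, to 8 half-log concentrations up to 100 uM in 0.5% DMSO. EGR1 mRNA measured by TaqMan qRT-PCR, normalized to ACTB, GAPDH, POLR2A; bidirectional fit versus DMSO.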

[6] = read-out: Ezrin (EZR), EZR (gene 7430); assay: LTEA_HepaRG_EZR: Life Technologies and Expression Analysis (LTEA) Assay for Ezrin (EZR) using HepaRG (AID 2283491)
How it was run: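 HepaRG, 48 h chemical exposure, 8-pt half-log series from 100 uM, 0.5% DMSO vehicle, duplicates. Read-out: EZR mRNA by TaqMan qRT-PCR (Fluidigm array), housekeeping-normalized; bidirectional curve fit vs DMSO baseline.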

[7] = read-out: Cytochrome P450 3A7 (Homo sapiens) (UniProt P24462); assay: LTEA_HepaRG_CYP3A7: Life Technologies and Expression Analysis (LTEA) Assay for CYP3A7 using HepaRG (AID 2283492)
How it was run: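 Differentiated HepaRG cells in serum-free induction medium exposed 48 h in duplicate to 8-point half-log series from 100 uM top in 0.5% DMSO. CYP3A7 mRNA by qRT-PCR, normalized to ACTB/GAPDH/POLR2A, bidirectional fit versus DMSO.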

[8] = read-out: CYP3A5 (gene 1577); assay: LTEA_HepaRG_CYP3A5: Life Technologies and Expression Analysis (LTEA) Assay for CYP3A5 using HepaRG (AID 2283493)
How it was run: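 Differentiated HepaRG cells in serum-free induction medium were dosed 48 h with test chemicals (8-point half-log series, top 100 uM, 0.5% DMSO, duplicate). CYP3A5 mRNA measured by qRT-PCR, normalized to ACTB, GAPDH, POLR2A; bidirectional fit versus DMSO.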

[9] = read-out: Fatty Acid-Binding Protein 1 (FABP1), FABP1 (gene 2168); assay: LTEA_HepaRG_FABP1: Life Technologies and Expression Analysis (LTEA) Assay for Fatty Acid-Binding Protein 1 (FABP1) using HepaRG (AID 2283494)
How it was run: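 Differentiated human HepaRG cells exposed 48 h in serum-free induction medium to eight half-log concentrations up to 100 uM (0.5% DMSO), duplicate. FABP1 mRNA by qRT-PCR, normalised to ACTB, GAPDH, POLR2A; bidirectional fitting against DMSO.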

[10] = read-out: Cytochrome P450 4A22 (Homo sapiens) (UniProt Q5TCH4); assay: LTEA_HepaRG_CYP4A22: Life Technologies and Expression Analysis (LTEA) Assay for Cytochrome P450 4A22 (CYP4A22) using HepaRG (AID 2283495)
How it was run: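 Differentiated HepaRG cells in serum-free induction medium exposed 48 h in duplicate to eight half-log concentrations up to 100 uM in 0.5% DMSO. CYP4A22 mRNA quantified by TaqMan qRT-PCR, normalized to ACTB, GAPDH and POLR2A; bidirectional fit versus DMSO.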

[11] = read-out: Cytochrome P450 7A1 (Homo sapiens) (UniProt P22680); assay: LTEA_HepaRG_CYP7A1: Life Technologies and Expression Analysis (LTEA) Assay for Cytochrome P450 7A1 (CYP7A1) using HepaRG (AID 2283496)
How it was run: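 Gene expression endpoint in human HepaRG liver cells treated for 48 h with test chemicals (up to 100 uM, 0.5% DMSO). Values come from bidirectional concentration-response fitting versus DMSO.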

[12] = read-out: Glutathione S-Transferase (GSTA2), GSTA2 (gene 2939); assay: LTEA_HepaRG_GSTA2: Life Technologies and Expression Analysis (LTEA) Assay for Glutathione S-Transferase (GSTA2) using HepaRG (AID 2283497)
How it was run: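 Differentiated human HepaRG cells were exposed in duplicate for 48 h in serum-free induction medium, 8 points from 100 uM top in half-log steps, 0.5% DMSO. GSTA2 mRNA was measured by TaqMan qRT-PCR, normalized to ACTB, GAPDH and POLR2A; bidirectional fit versus DMSO.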

[13] = read-out: Glutamate-cysteine ligase catalytic (GCLC), GCLC (gene 2729); assay: LTEA_HepaRG_GCLC: Life Technologies and Expression Analysis (LTEA) Assay for Glutamate-cysteine ligase catalytic (GCLC) using HepaRG (AID 2283498)
How it was run: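 Differentiated HepaRG cells exposed 48 h in serum-free induction medium, eight-point half-log series topping at 100 uM in 0.5% DMSO, duplicates. GCLC mRNA by qRT-PCR normalized to ACTB, GAPDH and POLR2A, fitted bidirectionally versus DMSO.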

[14] = read-out: growth arrest and DNA damage 45 (GADD45G), GADD45G (gene 10912); assay: LTEA_HepaRG_GADD45G: Life Technologies and Expression Analysis (LTEA) Assay for growth arrest and DNA damage 45 (GADD45G) using HepaRG (AID 2283499)
How it was run: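 Differentiated human HepaRG cells, 48 h post-plating, exposed 48 h in serum-free induction medium to 8 half-log concentrations (top 100 uM, 0.5% DMSO) in duplicate. GADD45G mRNA measured by Fluidigm TaqMan qRT-PCR, normalized to ACTB, GAPDH, POLR2A; bidirectional fit versus DMSO.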

[15] = read-out: Glutamate-cysteine ligase regulatory (GCLM), GCLM (gene 2730); assay: LTEA_HepaRG_GCLM: Life Technologies and Expression Analysis (LTEA) Assay for Glutamate-cysteine ligase regulatory (GCLM) using HepaRG (AID 2283500)
How it was run: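 Differentiated human HepaRG cells exposed 48 h in serum-free induction medium to 8-point half-log concentrations (top 100 uM, 0.5% DMSO), in duplicate. GCLM mRNA quantified by qRT-PCR, normalized to ACTB, GAPDH, POLR2A; bidirectional fitting versus DMSO.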

[16] = read-out: Glutathione S-transferase M3 (GSTM3), GSTM3 (gene 2947); assay: LTEA_HepaRG_GSTM3: Life Technologies and Expression Analysis (LTEA) Assay for Glutathione S-transferase M3 (GSTM3) using HepaRG (AID 2283501)
How it was run: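 Differentiated human HepaRG cells were exposed in duplicate for 48 h in serum-free induction medium, 8 points from 100 uM top in half-log steps, 0.5% DMSO. GSTM3 mRNA was measured by TaqMan qRT-PCR, normalized to ACTB, GAPDH and POLR2A; bidirectional fit versus DMSO.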

[17] = read-out: Heat shock 70 kDa protein 1 (HSPA1A), gene 3303; assay: LTEA_HepaRG_HSPA1A: Life Technologies and Expression Analysis (LTEA) Assay for Heat shock 70 kDa protein 1 (HSPA1A) using HepaRG (AID 2283502)
How it was run: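 Differentiated human HepaRG cells in serum-free induction medium were exposed in duplicate for 48 h to eight concentrations (top 100 uM, half-log steps, 0.5% DMSO). HSPA1A mRNA was quantified by qRT-PCR, normalized to ACTB, GAPDH and POLR2A, and fitted bidirectionally against DMSO.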

[18] = read-out: Hypoxia-inducible factor 1-alpha (Homo sapiens) (UniProt Q16665); assay: LTEA_HepaRG_HIF1A: Life Technologies and Expression Analysis (LTEA) Assay for Hypoxia-inducible factor 1 (HIF1A) Trancription factor using HepaRG (AID 2283503)
How it was run: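 HepaRG, 48 h exposure, 8-pt half-log series from 100 uM, 0.5% DMSO vehicle, duplicates. Readout: HIF1A transcript by qRT-PCR (Fluidigm array), housekeeping-normalised. Bidirectional curve fit vs DMSO baseline.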

[19] = read-out: 3-Hydroxy-3-Methylglutaryl-CoA Synthase 2 (HMGCS2), HMGCS2 (gene 3158); assay: LTEA_HepaRG_HMGCS2: Life Technologies and Expression Analysis (LTEA) Assay for 3-Hydroxy-3-Methylglutaryl-CoA Synthase 2 (HMGCS2) using HepaRG (AID 2283504)
How it was run: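 Human HepaRG cells in serum-free induction medium were exposed in duplicate for 48 h to 8-point half-log series from 100 uM top in 0.5% DMSO. HMGCS2 mRNA measured by TaqMan qRT-PCR, normalised to ACTB, GAPDH, POLR2A; bidirectional fit versus DMSO.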

Measured: AC50

Chain of Cytochrome P450 3A7 (Homo sapiens) (P24462 whole entry, looked up): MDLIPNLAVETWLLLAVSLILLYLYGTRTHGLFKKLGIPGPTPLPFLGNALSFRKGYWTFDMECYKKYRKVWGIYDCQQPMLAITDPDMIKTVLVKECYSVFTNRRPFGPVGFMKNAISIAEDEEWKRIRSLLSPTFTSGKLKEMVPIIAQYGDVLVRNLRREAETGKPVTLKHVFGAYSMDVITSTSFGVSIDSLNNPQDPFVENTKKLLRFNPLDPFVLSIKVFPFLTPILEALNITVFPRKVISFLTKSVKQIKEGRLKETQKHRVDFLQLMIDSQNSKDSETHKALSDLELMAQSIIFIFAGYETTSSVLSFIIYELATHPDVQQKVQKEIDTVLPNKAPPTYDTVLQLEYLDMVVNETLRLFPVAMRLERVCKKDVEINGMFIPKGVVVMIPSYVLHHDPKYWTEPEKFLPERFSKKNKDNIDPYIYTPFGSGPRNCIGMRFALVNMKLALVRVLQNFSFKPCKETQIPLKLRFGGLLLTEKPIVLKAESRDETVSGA
Chain of Cytochrome P450 3A4 (Homo sapiens) (P08684 whole entry, looked up): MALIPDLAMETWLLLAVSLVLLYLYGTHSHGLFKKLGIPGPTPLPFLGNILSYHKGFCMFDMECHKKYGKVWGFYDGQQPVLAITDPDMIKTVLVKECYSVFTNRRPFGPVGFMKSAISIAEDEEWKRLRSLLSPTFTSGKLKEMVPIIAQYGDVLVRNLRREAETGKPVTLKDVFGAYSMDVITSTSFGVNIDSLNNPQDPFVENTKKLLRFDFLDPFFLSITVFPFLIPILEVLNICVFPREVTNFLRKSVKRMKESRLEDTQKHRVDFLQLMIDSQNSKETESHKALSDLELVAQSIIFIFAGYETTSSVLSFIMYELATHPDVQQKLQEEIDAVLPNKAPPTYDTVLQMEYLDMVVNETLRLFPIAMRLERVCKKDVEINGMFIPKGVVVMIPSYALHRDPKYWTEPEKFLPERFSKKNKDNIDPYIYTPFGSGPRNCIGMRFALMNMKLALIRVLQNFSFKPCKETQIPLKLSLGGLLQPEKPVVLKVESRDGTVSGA
Chain of Hypoxia-inducible factor 1-alpha (Homo sapiens) (Q16665 whole entry, looked up): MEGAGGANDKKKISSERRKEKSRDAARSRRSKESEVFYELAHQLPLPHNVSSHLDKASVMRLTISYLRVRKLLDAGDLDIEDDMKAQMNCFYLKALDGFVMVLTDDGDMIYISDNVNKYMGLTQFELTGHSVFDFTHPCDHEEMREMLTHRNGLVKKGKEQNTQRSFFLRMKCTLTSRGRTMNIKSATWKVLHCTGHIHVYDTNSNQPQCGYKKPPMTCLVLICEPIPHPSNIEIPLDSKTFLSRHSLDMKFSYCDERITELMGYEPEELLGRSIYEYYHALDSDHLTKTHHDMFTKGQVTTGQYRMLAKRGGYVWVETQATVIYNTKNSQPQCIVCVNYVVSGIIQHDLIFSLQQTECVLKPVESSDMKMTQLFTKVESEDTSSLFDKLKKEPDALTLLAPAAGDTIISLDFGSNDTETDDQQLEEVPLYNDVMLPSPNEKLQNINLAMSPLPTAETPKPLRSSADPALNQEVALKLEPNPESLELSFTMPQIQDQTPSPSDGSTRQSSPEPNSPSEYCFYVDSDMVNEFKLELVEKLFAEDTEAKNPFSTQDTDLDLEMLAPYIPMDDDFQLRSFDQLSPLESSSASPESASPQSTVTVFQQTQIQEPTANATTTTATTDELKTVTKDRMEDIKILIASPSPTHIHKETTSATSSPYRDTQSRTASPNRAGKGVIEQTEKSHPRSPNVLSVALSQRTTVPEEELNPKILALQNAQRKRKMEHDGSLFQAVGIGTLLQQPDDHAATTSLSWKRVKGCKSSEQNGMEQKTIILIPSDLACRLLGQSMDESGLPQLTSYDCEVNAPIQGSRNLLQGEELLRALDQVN

CC1=C2C[C@H]3[C@@H](CC=C4C[C@@H](O)CC[C@@]43C)[C@@H]2CC[C@]12O[C@@H]1C[C@H](C)CN[C@H]1[C@H]2C
inactive: [1] | [2] | [3] | [4] | [5] | [6] | [7] | [8] | [9] | [10] | [11] | [12] | [13] | [14] | [15] | [16] | [17] | [18] | [19]

ClC1=C(Cl)[C@]2(Cl)[C@@H]3[C@H]4C[C@H]([C@@H]5O[C@H]45)[C@@H]3[C@@]1(Cl)C2(Cl)Cl
inactive: [4] | [5] | [6] | [8] | [13] | [14] | [15] | [16] | [17] | [18]
active: [1] 24.6 µM | [3] 50 µM | [7] 2.94 µM | [9] 1.86 µM | [10] 32.5 µM | [11] 17.4 µM | [12] 32.6 µM | [19] 30.5 µM

Cc1cc(O)ccc1Cl
inactive: [1] | [2] | [3] | [4] | [5] | [6] | [7] | [8] | [9] | [10] | [11] | [12] | [13] | [14] | [15] | [16] | [17] | [18] | [19]

COS(=O)(=O)OC
inactive: [1] | [2] | [3] | [4] | [5] | [6] | [7] | [8] | [9] | [10] | [11] | [12] | [13] | [14] | [15] | [16] | [17] | [18] | [19]

ClC1=C(Cl)[C@]2(Cl)[C@@H]3[C@@H]4C[C@@H]([C@H]5O[C@@H]45)[C@@H]3[C@@]1(Cl)C2(Cl)Cl
inactive: [4] | [5] | [6] | [7] | [8] | [13] | [14] | [15] | [16] | [17]
active: [1] 31.5 µM | [3] 62.8 µM | [9] 0.0265 µM | [10] 34.2 µM | [11] 0.0248 µM | [12] 50 µM | [18] 0.0315 µM | [19] 50 µM

Nc1ccc(-c2ccc(N)cc2)cc1
active: [1] 33.1 µM | [10] 8.3 µM | [11] 1.44 µM
inactive: [2] | [3] | [4] | [5] | [6] | [8] | [9] | [12] | [13] | [14] | [15] | [16] | [17] | [18] | [19]

Reference: PubChem BioAssay (EPA / NIEHS)
